In general, inhibition refers to the drop in the measured response relative to a control, in per cent.

Among the data in PubChem BioAssay are growth inhibition, inhibition and outcome values, retold here.

The nature of assay [1]: antimalarial activity against Dd2 strain (AID 2302;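 active = growth inhibition above 50% at the single 2 µM test dose, taken to imply half-maximal potency below 2 µM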;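 note: 0% = DMSO untreated growth and 100% = chloroquine plus artemisinin killed control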). The settings on record: P. falciparum Dd2 in RBCs, LDH growth readout, 72 h; at 2 µM; active compounds read high.
A short description of assay [2]: HepG2 cytotoxicity, primary screen, cytotoxicity control for P. falciparum antimalarial project, cell-based, ATP luminescence (AID 2303;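 active = inhibition above 50%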;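 note: 0% = DMSO wells and 100% = digitonin-killed cells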). To be noted: HepG2 viability, 24-48 h, at 10 µM, active compounds read high.
The target in assay [3] is L-lactate dehydrogenase (Plasmodium falciparum (isolate CDC / Honduras)) (UniProt Q27743). The experiment in a line: PfLDH activity inhibition – cell lysate, 3D7 strain, counter-screen for P. falciparum growth inhibition project (AID 2304).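 Note: 0% = vehicle and 100% = reference inhibitor.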 The settings on record: P. falciparum 3D7 crude extract, LDH APAD/NBT absorbance; at 2 µM; active compounds read high. (In general: A counterscreen serves to expose hits that act by an unwanted route or on another target.)

Assay [4] is described as follows: inhibition of 3D7 malaria parasite growth – strain 3D7 (AID 2306).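 Note: 0% = DMSO wells and 100% = chloroquine plus artemisinin control wells.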 The settings on record: P. falciparum 3D7 erythrocytic growth, LDH absorbance, 72 h; at 2 µM; active compounds read high.
In assay [5] the target is Calcium-dependent protein kinase 1 (Plasmodium falciparum (isolate 3D7)) (UniProt P62344). The experiment in a line: PfCDPK1 kinase inhibitors, biochemical, TCAMS library (AID 1159585; cut-off not given, nearly all actives have IC50 up to about 0.98 µM;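 note: inhibitors leave more ATP so luminescence rises with inhibition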). The settings on record: recombinant PfCDPK1, Kinase-Glo ATP depletion luminescence. (In general: Kinase-Glo measures the ATP left after a reaction by luminescence.)
For assay [6], the target named is Plasmodium falciparum protein kinase 6 (PK6, PF3D7_1337100) (UniProt Q8IDW1). The assay can be described thus: PfPK6 kinase inhibitors, biochemical, TCAMS library (AID 1159586). The settings on record: recombinant PfPK6, Kinase-Glo ATP depletion luminescence.
For assay [7], the target named is Protein kinase 7 (PK7), Plasmodium falciparum 3D7 (PF3D7_0213400) (UniProt Q7YTF7). The experiment in a line: inhibition of Plasmodium PK7 catalytic activity – biochemical, TCAMS antimalarial set, Kinase-Glo luminescence (AID 1159587). The settings on record: recombinant PfPK7, Kinase-Glo ATP depletion luminescence.
Assay [8] deals with Calcium-dependent protein kinase 4 (Plasmodium falciparum (isolate 3D7)) (UniProt Q8IBS5). The experiment in a line: PfCDPK4 kinase inhibitors, biochemical, TCAMS library (AID 1159588; cut-off not given, nearly all actives have IC50 up to about 0.91 µM). The settings on record: recombinant PfCDPK4, Kinase-Glo ATP depletion luminescence.

SMILES strings stand for the structures. A number with no mark means an inactive call. For some of these results: Results with a measured potency or affinity are listed apart. The source made the active and inactive calls. Unless noted, the rule behind the calls is not given here.

Calcium-dependent protein kinase 4 (Plasmodium falciparum (isolate 3D7)), sequence (Q8IBS5 whole entry, looked up): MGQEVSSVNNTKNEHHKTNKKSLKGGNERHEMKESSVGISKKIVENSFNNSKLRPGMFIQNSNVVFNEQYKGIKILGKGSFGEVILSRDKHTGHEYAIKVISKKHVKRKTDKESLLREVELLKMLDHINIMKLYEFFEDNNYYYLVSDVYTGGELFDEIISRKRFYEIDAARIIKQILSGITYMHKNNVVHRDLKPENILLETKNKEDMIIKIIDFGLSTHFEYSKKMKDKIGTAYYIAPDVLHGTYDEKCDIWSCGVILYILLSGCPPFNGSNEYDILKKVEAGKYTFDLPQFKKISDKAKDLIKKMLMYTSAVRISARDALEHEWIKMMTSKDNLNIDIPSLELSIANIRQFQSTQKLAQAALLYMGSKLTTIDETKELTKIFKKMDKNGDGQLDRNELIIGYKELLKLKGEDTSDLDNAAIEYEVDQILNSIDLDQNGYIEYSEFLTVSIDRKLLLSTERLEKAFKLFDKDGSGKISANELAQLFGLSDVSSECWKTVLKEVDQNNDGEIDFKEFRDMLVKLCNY
L-lactate dehydrogenase (Plasmodium falciparum (isolate CDC / Honduras)), sequence (Q27743 whole entry, looked up): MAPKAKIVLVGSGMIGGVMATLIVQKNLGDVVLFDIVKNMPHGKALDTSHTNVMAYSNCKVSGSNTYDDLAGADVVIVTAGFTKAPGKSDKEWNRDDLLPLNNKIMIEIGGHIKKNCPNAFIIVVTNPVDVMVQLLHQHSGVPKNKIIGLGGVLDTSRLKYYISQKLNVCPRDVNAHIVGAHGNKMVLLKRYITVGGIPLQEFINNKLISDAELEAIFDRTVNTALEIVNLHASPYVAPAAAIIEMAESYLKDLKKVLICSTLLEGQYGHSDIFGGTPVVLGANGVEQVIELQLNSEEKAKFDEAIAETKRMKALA
Plasmodium falciparum protein kinase 6 (PK6, PF3D7_1337100), sequence (Q8IDW1 1-305): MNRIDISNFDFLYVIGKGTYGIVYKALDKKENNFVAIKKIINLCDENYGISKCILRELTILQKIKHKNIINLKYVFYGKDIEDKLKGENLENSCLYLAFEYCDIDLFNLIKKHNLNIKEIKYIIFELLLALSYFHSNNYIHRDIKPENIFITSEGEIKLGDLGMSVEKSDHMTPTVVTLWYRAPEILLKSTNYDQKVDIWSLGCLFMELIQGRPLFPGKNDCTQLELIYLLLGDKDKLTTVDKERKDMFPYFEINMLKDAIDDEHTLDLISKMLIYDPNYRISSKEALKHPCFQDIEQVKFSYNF
Protein kinase 7 (PK7), Plasmodium falciparum 3D7 (PF3D7_0213400), sequence (Q7YTF7 1-343): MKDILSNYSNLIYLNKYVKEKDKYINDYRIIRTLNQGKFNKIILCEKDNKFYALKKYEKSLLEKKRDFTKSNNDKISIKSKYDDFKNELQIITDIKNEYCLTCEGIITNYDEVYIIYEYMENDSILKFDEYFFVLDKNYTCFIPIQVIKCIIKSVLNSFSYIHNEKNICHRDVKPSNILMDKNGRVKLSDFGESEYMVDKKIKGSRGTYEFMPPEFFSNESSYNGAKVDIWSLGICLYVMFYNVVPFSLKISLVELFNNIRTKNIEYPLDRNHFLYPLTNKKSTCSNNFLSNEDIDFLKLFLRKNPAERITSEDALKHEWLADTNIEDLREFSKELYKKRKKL
Calcium-dependent protein kinase 1 (Plasmodium falciparum (isolate 3D7)), sequence (P62344 whole entry, looked up): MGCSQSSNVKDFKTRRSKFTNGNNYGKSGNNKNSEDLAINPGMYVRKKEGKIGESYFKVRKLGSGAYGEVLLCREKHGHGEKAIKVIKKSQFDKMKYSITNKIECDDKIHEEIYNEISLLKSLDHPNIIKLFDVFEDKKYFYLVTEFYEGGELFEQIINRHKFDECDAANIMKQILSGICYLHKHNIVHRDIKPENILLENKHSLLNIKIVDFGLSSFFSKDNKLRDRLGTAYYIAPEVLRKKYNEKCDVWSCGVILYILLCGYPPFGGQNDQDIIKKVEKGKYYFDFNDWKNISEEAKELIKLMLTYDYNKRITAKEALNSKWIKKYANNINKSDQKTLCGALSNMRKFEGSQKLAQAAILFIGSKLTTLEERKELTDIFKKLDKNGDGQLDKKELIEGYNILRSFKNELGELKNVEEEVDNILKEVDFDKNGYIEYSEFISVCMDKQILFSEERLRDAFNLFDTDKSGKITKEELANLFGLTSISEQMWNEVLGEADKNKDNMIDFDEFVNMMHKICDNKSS

With `COc1cc(C(=O)N2CCN(C(C)C)CC2)ccc1CN(C)CCCN1CCN(c2cccc(Cl)c2Cl)CC1`, the growth inhibition is 87% (active) in assay [1] and 101% (active) in assay [4]. In addition, the values for the inhibition in assay [2] and in assay [3] were 56% (active) and 0%, respectively. For the same molecule, the outcome in assay [5], in assay [6], in assay [7] and in assay [8] was inactive.
For `Cc1cc(C)c(C)c(OCCCON2C(N)=NC(N)=NC2(C)C)c1C`, the growth inhibition in assay [1] was 95% (active); in assay [4], 94% (active). Also, the inhibition is 64% (active) in assay [2] and -4% in assay [3]. In addition, the result in assay [5], in assay [6], in assay [7] and in assay [8] was inactive.
Turning to `CCN(CC)CCN(Cc1ccc(-c2ccc(C(F)(F)F)cc2)cc1)C(=O)Cn1c(CCc2ccc(F)c(F)c2F)nc(=O)c2ccccc21`, the growth inhibition in assay [1] is 66% (active); in assay [4], 97% (active). The inhibition is 38% in assay [2] and -10% in assay [3]. Besides, the outcome in assay [5], in assay [6], in assay [7] and in assay [8] was inactive.
Consider `CNC(=O)C1Cc2c([nH]c3ccc(Cl)cc23)C2(CCN(CCc3ccccc3)CC2)N1` (stereo not given), for which the values for the growth inhibition in assay [1] and in assay [4] were 16% and 98% (active), respectively. Besides, the inhibition was 2% in assay [2] and -2% in assay [3]. For the same molecule, the outcome in assay [5], in assay [6], in assay [7] and in assay [8] was inactive.
On to `COc1ccc([C@@]23Oc4cc(OC)cc(OC)c4[C@]2(O)C2(CC3c3ccccc3)SCCCS2)cc1` (stereo not given in full), for which the growth inhibition is 97% (active) in assay [1] and 96% (active) in assay [4]. In addition, the inhibition was 39% in assay [2] and -10% in assay [3]. The result in assay [5], in assay [6], in assay [7] and in assay [8] was inactive.
Regarding `O=C(NCCCCCN1CCC(c2c[nH]c3ccccc23)CC1)Nc1ccc(Cl)c(Cl)c1`, the growth inhibition in assay [1] is -4%; in assay [4], 92% (active). Moreover, the inhibition in assay [2] is 42%; in assay [3], 6%. Also, the outcome in assay [5], in assay [6], in assay [7] and in assay [8] was inactive.
As to `Cc1cc2cc(NC(=O)Nc3ccnc4ccccc34)ccc2n1C`, the results for the growth inhibition in assay [1] and in assay [4] were 33% and 90% (active), respectively. In addition, the inhibition in assay [2] was 17%; in assay [3], 4%. In addition, the result in assay [5], in assay [6], in assay [7] and in assay [8] was inactive.
As to `COc1ccc2c(NN=Cc3cccc(C)n3)cc(-c3ccccc3)nc2c1`, the figures for the growth inhibition in assay [1] and in assay [4] were 25% and 97% (active), respectively. In addition, the inhibition in assay [2] is -7%; in assay [3], 3%. Also, the result in assay [5], in assay [6], in assay [7] and in assay [8] was inactive.
On to `Cc1ccc2[nH]c3c(NCCCN(C)C)ncnc3c2c1`, for which the growth inhibition in assay [1] is -2%; in assay [4], 99% (active). Also, the inhibition is 1% in assay [2] and -4% in assay [3]. Further, the outcome in assay [5], in assay [6], in assay [7] and in assay [8] was inactive.
`O=S(=O)(c1ccc(OCc2ccc(Cl)cc2)cc1)c1cc2c(c(-c3ccc(F)cc3)c1)CCN(CC1CC1)CC2`: the figures for the growth inhibition in assay [1] and in assay [4] were 14% and 84% (active), respectively. Further, the inhibition in assay [2] and in assay [3] was -5% in each case. Also, the outcome in assay [5], in assay [6], in assay [7] and in assay [8] was inactive.
On to `Cc1cc(NC(=O)c2cccs2)ccc1OC1CCN(Cc2ccc(C#N)cc2)C1` (stereo not given), for which the results for the growth inhibition in assay [1] and in assay [4] were 61% (active) and 82% (active), respectively. The inhibition in assay [2] was 13%; in assay [3] it was -2%. Moreover, the outcome in assay [5], in assay [6], in assay [7] and in assay [8] was inactive.
As for `CCCCc1cc(NCC)nc(Nc2ccc(F)cc2)n1`, the growth inhibition in assay [1] is 56% (active); in assay [4], 98% (active). Besides, the inhibition in assay [2] is 33%; in assay [3], -1%. For the same molecule, the outcome in assay [5], in assay [6], in assay [7] and in assay [8] was inactive.
Turning to `O=C(CC1SC(N2N=C(c3cccs3)CC2c2ccccc2)=NC1=O)Nc1ccc(Cl)cc1` (stereo not given), the growth inhibition is 88% (active) in assay [1] and 83% (active) in assay [4]. In addition, the inhibition was 18% in assay [2] and 2% in assay [3]. Further, the outcome in assay [5], in assay [6], in assay [7] and in assay [8] was inactive.
For `CCOc1c(Br)cc(Br)cc1CNCCCCNc1nc2ccccc2[nH]1`, the growth inhibition in assay [1] was 37%; in assay [4], 101% (active). Also, the figures for the inhibition in assay [2] and in assay [3] were 25% and -4%, respectively. Besides, the result in assay [5], in assay [6], in assay [7] and in assay [8] was inactive.
Take `C[C@]12CC3CC(Nc4nc(N5CCOCC5)nc5ccccc45)(C1)C[C@@](C)(C3)C2`: the values for the growth inhibition in assay [1] and in assay [4] were 14% and 95% (active), respectively. In addition, the values for the inhibition in assay [2] and in assay [3] were 31% and -5%, respectively. Further, the result in assay [5], in assay [6], in assay [7] and in assay [8] was inactive.
Turning to `Cc1cccc(Nc2c(-c3cc(Br)ccc3O)nc3ncccn23)c1`, the growth inhibition was 98% (active) in assay [1] and 100% (active) in assay [4]. The inhibition in assay [2] is -2%; in assay [3] it was 1%. In addition, the result in assay [5], in assay [6], in assay [7] and in assay [8] was inactive.
For `O=C1CCCN1CCCNCc1cccc(-c2ccc(-c3nc4ccc(C(F)(F)F)cc4[nH]3)cc2)c1`, the growth inhibition in assay [1] was 96% (active); in assay [4], 101% (active). The inhibition is 15% in assay [2] and -3% in assay [3]. In addition, the result in assay [5], in assay [6], in assay [7] and in assay [8] was inactive.
For the molecule `Cc1cc(C)cc(-n2c(C)cc(C=C3SC(=Nc4ccc(Cl)cc4)NC3=O)c2C)c1`, the growth inhibition in assay [1] and in assay [4] was 97% (active) throughout. Moreover, the inhibition in assay [2] is 12%; in assay [3], -7%. Besides, the result in assay [5], in assay [6], in assay [7] and in assay [8] was inactive.
As for `CCCCCN1CCCCC(NS(=O)(=O)c2ccc(C(=O)Nc3cccc(C(F)(F)F)c3)cc2)C1` (stereo not given), the values for the growth inhibition in assay [1] and in assay [4] were 2% and 93% (active), respectively. Besides, the inhibition in assay [2] is 14%; in assay [3], -2%. The outcome in assay [5], in assay [6], in assay [7] and in assay [8] was inactive.
On to `O=C(NC1CCN(Cc2ccc(O)cc2)CC1)c1ccc(Cl)c(Cl)c1`, for which the values for the growth inhibition in assay [1] and in assay [4] were 3% and 95% (active), respectively. Besides, the inhibition in assay [2] is 1%; in assay [3], 4%. Also, the outcome in assay [5], in assay [6], in assay [7] and in assay [8] was inactive.
